Reference: ChEMBL document CHEMBL3988442, “University of Dundee, Small-Polar-MMV Screening Library” (2021)
For part of these data: Potency and affinity values are given separately.

Assays:
Parameters in all cases: scale not given: direction of the effect not stated beside the values
[1] = biological target: Protein translocase subunit SecA (Escherichia coli (strain K12)) (UniProt P10408); experiment: Assay to Identify E. coli SecA ATPase Inhibitors; format: functional; settings: 30 µM
[2] = biological target: T1, Ubiquitin-activating enzyme e1, putative (Leishmania donovani (strain BPK282A1)) (UniProt E9BSI1); experiment: Leishmania donovani Ubiquitin Activating Enzyme (LdE1); format: functional; settings: 30 µM
T1 sequence (whole entry): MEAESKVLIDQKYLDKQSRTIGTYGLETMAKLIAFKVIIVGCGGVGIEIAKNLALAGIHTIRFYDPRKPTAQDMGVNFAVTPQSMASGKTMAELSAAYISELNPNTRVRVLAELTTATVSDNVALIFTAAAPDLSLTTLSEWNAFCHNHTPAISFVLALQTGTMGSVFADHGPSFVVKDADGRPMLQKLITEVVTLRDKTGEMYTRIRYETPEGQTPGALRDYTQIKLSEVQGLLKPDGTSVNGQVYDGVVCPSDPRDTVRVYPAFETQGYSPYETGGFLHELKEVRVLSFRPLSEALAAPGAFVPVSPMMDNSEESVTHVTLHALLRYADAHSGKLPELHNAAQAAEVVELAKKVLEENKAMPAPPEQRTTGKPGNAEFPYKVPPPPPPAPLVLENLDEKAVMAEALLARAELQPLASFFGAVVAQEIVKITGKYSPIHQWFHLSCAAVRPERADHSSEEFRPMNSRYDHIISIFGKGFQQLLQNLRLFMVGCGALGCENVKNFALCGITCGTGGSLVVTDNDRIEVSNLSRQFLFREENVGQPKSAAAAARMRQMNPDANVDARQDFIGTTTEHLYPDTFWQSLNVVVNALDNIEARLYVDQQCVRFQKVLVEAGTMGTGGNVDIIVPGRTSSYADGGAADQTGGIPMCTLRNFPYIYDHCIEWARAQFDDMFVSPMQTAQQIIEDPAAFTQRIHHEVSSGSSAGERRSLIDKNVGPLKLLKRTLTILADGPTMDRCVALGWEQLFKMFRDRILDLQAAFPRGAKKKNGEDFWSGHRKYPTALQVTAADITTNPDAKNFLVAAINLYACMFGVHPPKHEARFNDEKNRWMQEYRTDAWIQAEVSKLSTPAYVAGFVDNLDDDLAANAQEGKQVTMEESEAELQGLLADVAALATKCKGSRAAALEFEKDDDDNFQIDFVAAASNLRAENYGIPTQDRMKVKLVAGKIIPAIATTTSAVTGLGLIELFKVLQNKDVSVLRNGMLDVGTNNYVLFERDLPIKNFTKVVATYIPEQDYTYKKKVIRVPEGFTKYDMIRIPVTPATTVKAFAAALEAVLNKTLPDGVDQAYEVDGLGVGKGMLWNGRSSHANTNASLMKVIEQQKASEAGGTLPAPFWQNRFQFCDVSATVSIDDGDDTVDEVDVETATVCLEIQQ

[3] = biological target: T2, Aspartate--tRNA(Asp/Asn) ligase (Mycobacterium tuberculosis (strain ATCC 25618 / H37Rv)) (UniProt P9WFW3); experiment: Assay for Asp RNA synthetase-1 from Mycobacterium tuberculosis; format: functional; settings: 30 µM; also: in the data most compounds retested in dose-response had high values
T2 sequence (whole entry): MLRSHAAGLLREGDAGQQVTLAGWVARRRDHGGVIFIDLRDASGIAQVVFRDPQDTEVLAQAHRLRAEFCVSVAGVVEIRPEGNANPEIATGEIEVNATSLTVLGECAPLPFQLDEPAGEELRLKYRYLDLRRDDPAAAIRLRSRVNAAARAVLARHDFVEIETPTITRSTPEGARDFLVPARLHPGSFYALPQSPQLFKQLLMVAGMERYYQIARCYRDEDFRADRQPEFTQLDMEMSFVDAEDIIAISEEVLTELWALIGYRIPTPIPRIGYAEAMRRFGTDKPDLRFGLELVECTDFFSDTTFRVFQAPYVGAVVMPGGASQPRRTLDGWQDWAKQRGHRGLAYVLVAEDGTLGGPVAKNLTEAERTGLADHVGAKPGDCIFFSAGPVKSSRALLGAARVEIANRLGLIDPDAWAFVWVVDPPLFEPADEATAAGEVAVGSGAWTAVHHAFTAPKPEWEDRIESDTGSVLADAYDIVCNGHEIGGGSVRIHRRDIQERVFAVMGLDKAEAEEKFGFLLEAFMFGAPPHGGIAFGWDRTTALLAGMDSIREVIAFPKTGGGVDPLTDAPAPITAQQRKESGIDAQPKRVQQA

[4] = biological target: AMP-activated protein kinase, AMPK (Homo sapiens) (UniProt P54646+O43741+P54619+Q9UGJ0+Q9Y478+Q13131+Q9UGI9); experiment: AMP-dependent Kinase enzyme assay. An in vitro enzyme assay that detects ADP turnover that is directly proportional to AMPK activity. This uses naive AMPK that is activated during the assay with MK-8722; format: functional; settings: 30 µM
[5] = biological target: Sialic acid-binding Ig-like lectin 9 (Homo sapiens) (UniProt Q9Y336); experiment: Hs-Siglec9 ALPHAscreen SOP 20170721; settings: 10 µM
Sequence of Sialic acid-binding Ig-like lectin 9 (Homo sapiens) (Q9Y336 whole entry): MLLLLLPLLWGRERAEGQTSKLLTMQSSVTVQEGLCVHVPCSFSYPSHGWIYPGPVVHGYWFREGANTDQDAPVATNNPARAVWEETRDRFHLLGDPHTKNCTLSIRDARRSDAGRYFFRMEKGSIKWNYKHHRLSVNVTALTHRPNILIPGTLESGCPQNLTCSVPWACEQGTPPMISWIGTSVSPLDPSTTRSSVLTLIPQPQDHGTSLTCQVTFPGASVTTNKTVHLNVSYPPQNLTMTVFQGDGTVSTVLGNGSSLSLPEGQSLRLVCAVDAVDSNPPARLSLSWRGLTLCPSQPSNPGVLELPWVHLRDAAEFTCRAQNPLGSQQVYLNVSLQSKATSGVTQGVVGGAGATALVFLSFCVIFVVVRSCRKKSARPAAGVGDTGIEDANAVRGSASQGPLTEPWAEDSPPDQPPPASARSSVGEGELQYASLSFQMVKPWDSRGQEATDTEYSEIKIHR

[6] = test system: Trypanosoma cruzi; experiment: Trypanosoma cruzi phosphomannomutase and mannose-1-phosphate guanylyltransferase assay; format: functional; settings: 10 µM
[7] = biological target: T3, Arginase-2, mitochondrial (Homo sapiens) (UniProt P78540); experiment: in vitro enzyme assay to detect the production of urea directly proportional to the activity of Arginase II; format: functional; settings: 33.3 µM; also: in the data most compounds retested in dose-response had high values
T3 sequence (whole entry): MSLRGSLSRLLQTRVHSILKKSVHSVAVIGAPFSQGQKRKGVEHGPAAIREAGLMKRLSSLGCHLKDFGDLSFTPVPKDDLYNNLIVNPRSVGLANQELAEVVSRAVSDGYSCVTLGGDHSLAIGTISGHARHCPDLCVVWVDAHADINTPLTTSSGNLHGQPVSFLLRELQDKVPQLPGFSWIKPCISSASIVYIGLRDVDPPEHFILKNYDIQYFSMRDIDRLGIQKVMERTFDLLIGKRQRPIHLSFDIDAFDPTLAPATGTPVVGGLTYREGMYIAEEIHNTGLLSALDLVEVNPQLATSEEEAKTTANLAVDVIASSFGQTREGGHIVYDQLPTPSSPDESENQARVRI

[8] = biological target: T4, Proteasome subunit beta (Trypanosoma cruzi) (UniProt O96673); experiment: Trypanosoma cruzi proteasome chymotrypsin-like activity (TcProtChymo) assay.; also: in the data most compounds retested in dose-response had high values; format: functional; settings: 9.37 µM
T4 sequence (whole entry): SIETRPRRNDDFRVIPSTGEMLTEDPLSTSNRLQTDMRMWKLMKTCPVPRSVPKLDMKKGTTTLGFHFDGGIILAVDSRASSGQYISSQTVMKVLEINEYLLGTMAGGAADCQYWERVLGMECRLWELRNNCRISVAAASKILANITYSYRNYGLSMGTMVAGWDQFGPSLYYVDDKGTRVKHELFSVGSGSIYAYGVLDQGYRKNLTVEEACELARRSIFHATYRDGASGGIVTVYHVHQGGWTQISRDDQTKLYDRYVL

[9] = organism: Homo sapiens; experiment: To identify inhibition of the IFN signalling (Jak-Stat) pathway via expression of an eGFP reporter gene under the control of an IFN-stimulated response element (ISRE) containing MxA promoter.; format: functional; settings: 30 µM
[10] = biological target: Shiga toxin 2 (Escherichia coli O157:H7) (UniProt P09385+P09386); experiment: E. coli 0.157:H7 Shiga Toxin SOP - stx2 screening assay; format: functional; settings: 30 µM
[11] = biological target: T5, Tyrosyl-tRNA synthetase, putative (Trypanosoma cruzi (strain CL Brener)) (UniProt Q4DSP6); experiment: Trypanosoma cruzi tyrosyl tRNA synthetase (TcYRS) _High Tyrosine SOP; format: functional; settings: 30 µM; also: in the data most compounds retested in dose-response had high values
T5 sequence (whole entry): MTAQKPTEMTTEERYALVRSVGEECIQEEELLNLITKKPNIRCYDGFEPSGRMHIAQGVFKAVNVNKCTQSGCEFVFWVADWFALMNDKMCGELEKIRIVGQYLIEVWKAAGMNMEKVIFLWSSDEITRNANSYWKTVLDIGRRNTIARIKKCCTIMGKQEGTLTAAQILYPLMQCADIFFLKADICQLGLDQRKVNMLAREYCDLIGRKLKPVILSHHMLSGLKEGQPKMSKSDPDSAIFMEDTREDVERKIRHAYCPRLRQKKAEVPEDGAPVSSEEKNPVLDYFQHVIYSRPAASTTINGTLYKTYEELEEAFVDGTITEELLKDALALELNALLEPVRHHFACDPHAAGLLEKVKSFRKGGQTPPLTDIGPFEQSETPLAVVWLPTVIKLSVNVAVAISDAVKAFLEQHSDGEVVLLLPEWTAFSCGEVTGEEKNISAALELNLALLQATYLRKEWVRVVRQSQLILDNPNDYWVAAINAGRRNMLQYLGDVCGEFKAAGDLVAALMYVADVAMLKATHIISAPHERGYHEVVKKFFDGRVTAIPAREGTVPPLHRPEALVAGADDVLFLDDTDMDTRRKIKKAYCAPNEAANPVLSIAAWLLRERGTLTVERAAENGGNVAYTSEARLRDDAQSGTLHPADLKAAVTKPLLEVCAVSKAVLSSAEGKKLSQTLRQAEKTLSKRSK

[12] = biological target: T5, Tyrosyl-tRNA synthetase, putative (Trypanosoma cruzi (strain CL Brener)); experiment: Trypanosoma cruzi tyrosyl tRNA synthetase (TcYRS) SOP; format: functional; settings: 30 µM
[13] = biological target: Chromo domain-containing protein 1 (Saccharomyces cerevisiae (strain ATCC 204508 / S288c) (Baker's yeast)) (UniProt P32657); experiment: ScCHD-1 Enzyme Inhibition Assay; format: functional; settings: 30 µM; also: in the data most compounds retested in dose-response had high values
Sequence of Chromo domain-containing protein 1 (Saccharomyces cerevisiae (strain ATCC 204508 / S288c) (Baker's yeast)) (P32657 whole entry, the tested form may be a part): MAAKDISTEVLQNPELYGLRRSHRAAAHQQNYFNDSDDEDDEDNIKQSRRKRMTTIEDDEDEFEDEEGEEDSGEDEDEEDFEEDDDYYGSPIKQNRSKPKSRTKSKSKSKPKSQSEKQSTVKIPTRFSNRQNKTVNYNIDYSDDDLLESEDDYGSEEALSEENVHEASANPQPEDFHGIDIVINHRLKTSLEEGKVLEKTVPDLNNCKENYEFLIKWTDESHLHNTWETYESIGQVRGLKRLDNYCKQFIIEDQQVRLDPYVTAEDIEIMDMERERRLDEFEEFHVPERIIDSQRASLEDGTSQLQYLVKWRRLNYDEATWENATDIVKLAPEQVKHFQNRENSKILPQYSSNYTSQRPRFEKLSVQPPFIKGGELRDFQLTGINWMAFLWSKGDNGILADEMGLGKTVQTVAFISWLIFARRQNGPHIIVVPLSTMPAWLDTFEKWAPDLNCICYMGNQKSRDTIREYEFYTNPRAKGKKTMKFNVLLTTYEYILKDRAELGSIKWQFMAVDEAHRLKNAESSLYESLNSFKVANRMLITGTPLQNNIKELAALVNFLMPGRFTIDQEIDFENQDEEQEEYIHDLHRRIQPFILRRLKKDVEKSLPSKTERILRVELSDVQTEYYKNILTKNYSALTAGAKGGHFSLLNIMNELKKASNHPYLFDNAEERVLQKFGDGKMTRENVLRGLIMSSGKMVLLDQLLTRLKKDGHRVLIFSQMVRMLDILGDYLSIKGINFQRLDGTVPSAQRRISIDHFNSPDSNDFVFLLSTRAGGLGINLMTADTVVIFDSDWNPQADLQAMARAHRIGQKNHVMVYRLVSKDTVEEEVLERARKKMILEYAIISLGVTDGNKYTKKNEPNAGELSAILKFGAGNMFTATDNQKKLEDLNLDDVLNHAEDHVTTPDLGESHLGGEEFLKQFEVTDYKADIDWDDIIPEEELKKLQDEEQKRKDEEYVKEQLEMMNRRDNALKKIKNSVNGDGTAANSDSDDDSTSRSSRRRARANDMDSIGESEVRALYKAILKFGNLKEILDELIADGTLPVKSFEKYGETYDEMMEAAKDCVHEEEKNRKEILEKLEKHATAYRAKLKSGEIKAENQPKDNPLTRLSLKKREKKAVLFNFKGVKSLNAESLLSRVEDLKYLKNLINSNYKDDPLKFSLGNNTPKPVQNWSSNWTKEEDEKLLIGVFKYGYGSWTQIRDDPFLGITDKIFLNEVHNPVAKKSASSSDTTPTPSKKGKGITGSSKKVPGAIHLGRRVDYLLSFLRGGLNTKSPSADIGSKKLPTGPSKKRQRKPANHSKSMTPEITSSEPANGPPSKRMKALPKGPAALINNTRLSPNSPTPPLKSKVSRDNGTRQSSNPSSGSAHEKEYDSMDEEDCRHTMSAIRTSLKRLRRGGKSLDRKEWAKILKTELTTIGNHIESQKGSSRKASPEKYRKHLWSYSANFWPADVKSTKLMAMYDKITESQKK

Sequence of Protein translocase subunit SecA (Escherichia coli (strain K12)) (P10408 whole entry): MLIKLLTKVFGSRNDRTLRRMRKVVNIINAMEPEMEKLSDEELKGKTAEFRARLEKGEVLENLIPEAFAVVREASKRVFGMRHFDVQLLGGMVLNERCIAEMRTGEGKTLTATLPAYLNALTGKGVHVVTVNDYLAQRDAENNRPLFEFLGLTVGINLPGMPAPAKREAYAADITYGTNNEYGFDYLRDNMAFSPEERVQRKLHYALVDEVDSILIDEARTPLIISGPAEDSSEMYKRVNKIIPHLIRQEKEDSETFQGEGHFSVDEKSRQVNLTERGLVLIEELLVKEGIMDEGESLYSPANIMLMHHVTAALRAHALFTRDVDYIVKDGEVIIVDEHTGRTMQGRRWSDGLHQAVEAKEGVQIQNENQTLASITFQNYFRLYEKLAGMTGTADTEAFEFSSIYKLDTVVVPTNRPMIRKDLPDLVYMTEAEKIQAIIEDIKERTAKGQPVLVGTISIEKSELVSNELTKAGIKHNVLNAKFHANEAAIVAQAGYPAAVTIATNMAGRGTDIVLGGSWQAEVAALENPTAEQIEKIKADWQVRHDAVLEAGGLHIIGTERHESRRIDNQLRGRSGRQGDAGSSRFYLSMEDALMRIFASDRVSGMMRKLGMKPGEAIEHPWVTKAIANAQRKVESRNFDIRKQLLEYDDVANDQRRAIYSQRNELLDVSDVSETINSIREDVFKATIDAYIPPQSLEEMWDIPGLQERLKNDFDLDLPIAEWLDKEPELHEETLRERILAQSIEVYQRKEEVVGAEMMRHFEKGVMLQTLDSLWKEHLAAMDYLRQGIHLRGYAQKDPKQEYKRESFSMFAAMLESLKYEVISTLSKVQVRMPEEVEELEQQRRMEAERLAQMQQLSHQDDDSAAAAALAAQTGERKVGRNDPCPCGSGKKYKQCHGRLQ

Row | SMILES | Percent Effect [1] | Percent Effect [2] | Percent Effect [3] | Percent Effect [4] | Percent Effect [5] | Percent Effect [6] | Percent Effect [7] | Percent Effect [8] | Percent Effect [9] | Percent Effect [10] | Percent Effect [11] | Percent Effect [12] | Percent Effect [13]
1 | CN(C)C(=O)CN1CCN(C(=O)Cc2csc(-c3ncccn3)n2)CC1 | -3.23% | 13.2% | -1.92% | -1.28% | 12% | -3.19% | 1.92% | 8.69% | 23.7% | 30% | 5.39% | 9.76% | -7.21%
2 | CNC(=O)[C@@]12CCCN(c3ncccn3)[C@@H]1CN(C)C2 | -7.94% | 5.2% | -0.539% | 20.5% | -6.43% | -6.21% | 4.52% | 9.4% | 14.9% | -9.88% | -4.23% | -1.28% | -2.69%
3 | CNC(=O)CN1CCOCC2(CCCN(Cc3cccnc3)C2)C1 (configuration not stated) | -1.67% | -2.7% | 2.13% | 2.03% | -2.12% | -4.1% | -0.833% | 0.93% | -2.53% | -22.5% | 6.93% | 1.22% | 3.52%
4 | CN(C)[C@@H]1CCN(C(=O)Cc2ccc(F)cc2)[C@H]1Cc1cnn(C)c1 | -0.511% | 13.3% | 7.04% | 9.81% | -9.25% | -4.72% | -1.63% | 12.8% | -1.72% | -6.42% | 3.19% | 6.41% | 1.98%
5 | CCN1CCC2(CC1)CC(Nc1ncccn1)CO2 (configuration not stated) | -4.33% | 2.7% | -1.65% | -2.57% | 1.3% | 4.49% | 35.8% | 6.34% | 8.12% | 11.5% | 6.93% | 13.4% | -1.38%
6 | CN1C(=O)C2(CCN(CC3CC3)CC2)c2ccccc21 | -0.0958% | 10.8% | -2.95% | -1.71% | -10.2% | -6.16% | 0.955% | 16.4% | -8.93% | -0.91% | 2.16% | 17.9% | -2.43%
7 | COc1cc(OC)c(C2SCC(=O)Nc3n[nH]cc32)cc1OC (configuration not stated) | -4.64% | 5.26% | 10.6% | 15.2% | 0.428% | -0.682% | -7.1% | 9.11% | 20.6% | 10.6% | 2.13% | 2.6% | -1.49%
8 | CCNC(=O)NC(=O)CNC1(c2noc(C)n2)CCCCC1 | -8.65% | 15.8% | 0.329% | -3.69% | -6.42% | 6.91% | -5.92% | 8.34% | 6.39% | 4.43% | 3.19% | -7.79% | -19.2%
9 | COc1cccc(CCNCc2c(C)nn(C)c2N(C)C)c1 | -3.25% | 10.5% | -2.61% | -2.73% | 0.941% | -4.13% | -3.45% | 13.4% | -20.1% | 28.4% | 3.43% | 12.2% | -4.73%
